In paper PMC10726135, “HNF4α isoforms regulate the circadian balance between carbohydrate and lipid metabolism in the liver” one finds binding signal data, which are given here for 44 sequences.

Over roughly 18,000 sequences, “log2 normalized intensity” has its median near 0.36; the highest 2% begin near 7.3. The entries come from a sample that favours the highest values as a whole.

For this experiment, the target named is T1, HNF4alpha8 (COS-7 nuclear extract) (Homo sapiens, UniProt P41235-5 1-452).
T1 sequence: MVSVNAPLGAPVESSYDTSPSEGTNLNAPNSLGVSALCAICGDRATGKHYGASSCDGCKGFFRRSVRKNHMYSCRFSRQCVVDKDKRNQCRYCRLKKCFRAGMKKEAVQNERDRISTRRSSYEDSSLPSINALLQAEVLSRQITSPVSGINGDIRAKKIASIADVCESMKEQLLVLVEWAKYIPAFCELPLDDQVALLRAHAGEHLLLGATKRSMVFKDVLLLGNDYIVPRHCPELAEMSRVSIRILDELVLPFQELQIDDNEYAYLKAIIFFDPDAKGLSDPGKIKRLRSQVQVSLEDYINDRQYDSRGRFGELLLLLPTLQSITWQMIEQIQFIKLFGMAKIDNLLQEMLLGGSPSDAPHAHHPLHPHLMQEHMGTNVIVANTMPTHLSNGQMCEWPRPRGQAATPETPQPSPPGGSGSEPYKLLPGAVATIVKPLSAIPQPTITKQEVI
The experiment in a line: protein-binding microarray; COS-7 nuclear extract on double-stranded Agilent 4x180k PBM; binding buffer, salt, pH and temperature not given in the material; high values mean tight binding. To be noted: chain copies: 2; label: 3' end of strand 1 on the slide; dsDNA, one strand shown. Put shortly: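 Binding signal was defined as the normalized, background-corrected gProcessedSignal reported by Agilent software. It came from nuclear extracts of COS-7 cells transiently transfected with a human HNF4α isoform expression vector, applied to a custom Agilent SurePrint G3 4x180k array. That array held ~44,000 test sequences in quadruplicate as double-stranded ~60-nt oligonucleotides, and bound HNF4α was imaged at 2-µm resolution on an Agilent G2565CA scanner.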
As to “AGTGACCCTGTCTCTCAGTCTCTGTGGGAGGCCTAGGGAGATTAGAGTATCGGTCGA”, the binding signal was 1.23 log2 normalized intensity.

Take “GGTGATGTGAACCTCGATCCCTGGCTAAGGGCCTAGGGAGATTAGAGTATCGGTCGA”: the binding signal worked out at 2.38 log2 normalized intensity.

As for “CTGCTGCCCAAAGGTCACCTCTTCAGATAGGCCTAGGGAGATTAGAGTATCGGTCGA”, the binding signal was 3.89 log2 normalized intensity.

Turning to “TTTGGAATTTGACCTCATTTGCTCCCAGTGGCCTAGGGAGATTAGAGTATCGGTCGA”, the binding signal came to 4.58 log2 normalized intensity.

Turning to “CAGAGACAATGTGAGCAGGTGTGTGGCATCGCCTAGGGAGATTAGAGTATCGGTCGA”, the binding signal worked out at 0.13 log2 normalized intensity.

On to “TCAGTTTGGCTCTTATGTCCCTCCTGACCTGCCTAGGGAGATTAGAGTATCGGTCGA”, for which the binding signal turned out to be 3.83 log2 normalized intensity.

“GAGGACTTTGGCCTTTTGTGAGATATGGACGCCTAGGGAGATTAGAGTATCGGTCGA”: the binding signal turned out to be 4.16 log2 normalized intensity.

For “TTTGGGGGTTGGTATTACAAAGCAATCTACGCCTAGGGAGATTAGAGTATCGGTCGA”, the binding signal was 0.18 log2 normalized intensity.

For “GAAAAGGCCTGACCTTTGCCCTCTGGCCCTGCCTAGGGAGATTAGAGTATCGGTCGA”, the binding signal was 9.29 log2 normalized intensity.

As for “TGAAGCGACCCCTCGAGGCAACCTTTGACCGCCTAGGGAGATTAGAGTATCGGTCGA”, the binding signal stood at 9.25 log2 normalized intensity.

“TTCTTCTGGTTCTGCAAGGCAACTGACCTTGCCTAGGGAGATTAGAGTATCGGTCGA”: the binding signal was 4.13 log2 normalized intensity.

On to “AAAGAGATTGGACTTTGGCCTGTGAATCCAGCCTAGGGAGATTAGAGTATCGGTCGA”, for which the binding signal was 9.05 log2 normalized intensity.

“ACAGGAGATCAGATGGGGTGAACTTTGGACGCCTAGGGAGATTAGAGTATCGGTCGA”: the binding signal worked out at 9.11 log2 normalized intensity.

“GGGCCATGACCTTTACCCCCATTTGGTAATGCCTAGGGAGATTAGAGTATCGGTCGA”: the binding signal stood at 7.13 log2 normalized intensity.

As for “TGTGGTAATAAGTTGGTGGACGCTGGGGAAGCCTAGGGAGATTAGAGTATCGGTCGA”, the binding signal worked out at 0.488 log2 normalized intensity.

As for “GAGGAGACCTTTGGATATCATATCATCTTCGCCTAGGGAGATTAGAGTATCGGTCGA”, the binding signal came out at 2.39 log2 normalized intensity.

With “TTGCACTGTGCTTTGTTTACTTAACCTTTGGCCTAGGGAGATTAGAGTATCGGTCGA”, the binding signal stood at 4.5 log2 normalized intensity.

For “CTTTTTGACCTTGCAGTGGCAAGGCAAAAGGCCTAGGGAGATTAGAGTATCGGTCGA”, the binding signal turned out to be 2.28 log2 normalized intensity.

In the case of “ATGTGTTTGCATGACTCATAAAGAACAGTTGCCTAGGGAGATTAGAGTATCGGTCGA”, the binding signal turned out to be 0.739 log2 normalized intensity.

As to “TCTTGTCCTTCCCCTTTTGTGTTTGTCCCTGCCTAGGGAGATTAGAGTATCGGTCGA”, the binding signal was determined as 3.03 log2 normalized intensity.

For “TGTCTACCCTTTTGCCCTTTGAGCTTCTGTGCCTAGGGAGATTAGAGTATCGGTCGA”, the binding signal was 5.93 log2 normalized intensity.

On to “CTCCAACTGCTCCTCTTCAACTGATTCTTGGCCTAGGGAGATTAGAGTATCGGTCGA”, for which the binding signal stood at -0.845 log2 normalized intensity.

As for “ATGCAAAGCCCTGGCTGACCTTTAGCCTGGGCCTAGGGAGATTAGAGTATCGGTCGA”, the binding signal came out at 7.69 log2 normalized intensity.

“CCTGCAAGGACAAAGGTCATGTTTTCAAACGCCTAGGGAGATTAGAGTATCGGTCGA”: the binding signal stood at 6.34 log2 normalized intensity.

As for “TGCATGCAAAAAGGCTGACCTTTGACTCTCGCCTAGGGAGATTAGAGTATCGGTCGA”, the binding signal was 8.15 log2 normalized intensity.

Take “CTTACGGCCCTGTGGTGTTCGCTAAGATGTGCCTAGGGAGATTAGAGTATCGGTCGA”: the binding signal is 0.705 log2 normalized intensity.

Take “GGTGAAATAGCTGAACTATTTAAGGCCTTTGCCTAGGGAGATTAGAGTATCGGTCGA”: the binding signal is 0.507 log2 normalized intensity.

Regarding “ATGTTAGGCTGGAAAACTGGGCTGTTATTTGCCTAGGGAGATTAGAGTATCGGTCGA”, the binding signal came to 0.577 log2 normalized intensity.

As to “GTCAAGTAGAGACCTGTCTTCCTGGTGACCGCCTAGGGAGATTAGAGTATCGGTCGA”, the binding signal was determined as 2.25 log2 normalized intensity.

As for “TCTAACATTTTTGACCTTCAGCATCTTCAAGCCTAGGGAGATTAGAGTATCGGTCGA”, the binding signal stood at 3.81 log2 normalized intensity.

On to “CTACAGGGTATGAATTTAACCTTTGCTCTCGCCTAGGGAGATTAGAGTATCGGTCGA”, for which the binding signal is 7.57 log2 normalized intensity.

On to “CTTGGGGGAGGAGGGCAACCTTTGAACTGGGCCTAGGGAGATTAGAGTATCGGTCGA”, for which the binding signal is 6.02 log2 normalized intensity.

For the sequence “AGGGACTTTGATCTTCTTACCCCTTTGCTGGCCTAGGGAGATTAGAGTATCGGTCGA”, the binding signal was determined as 3.3 log2 normalized intensity.

Regarding “CTGCCTGCTTGGCCTCTCCACTTGGGTATCGCCTAGGGAGATTAGAGTATCGGTCGA”, the binding signal is -0.182 log2 normalized intensity.

Turning to “TCTTAGGAAAGAACAGGTCAAAGGTCAGTTGCCTAGGGAGATTAGAGTATCGGTCGA”, the binding signal worked out at 9.61 log2 normalized intensity.

As to “GGGCTGAGGATGAGGACTTTGGTCTTATTAGCCTAGGGAGATTAGAGTATCGGTCGA”, the binding signal was 4.45 log2 normalized intensity.

With “GAAGATCGCAGACTTTGGACTCTGCAAGGAGCCTAGGGAGATTAGAGTATCGGTCGA”, the binding signal was 6.68 log2 normalized intensity.

For “CAACAGGTGTTAAAATAACGACCTTTGGGCGCCTAGGGAGATTAGAGTATCGGTCGA”, the binding signal came out at 6.57 log2 normalized intensity.

Take “AGGGGTTACTAGTGAGTTGGACTTTGGACCGCCTAGGGAGATTAGAGTATCGGTCGA”: the binding signal came to 11.6 log2 normalized intensity.

For “GGTGAGTCTTTGCCCCTGGACTTTGAATTTGCCTAGGGAGATTAGAGTATCGGTCGA”, the binding signal amounted to 5.75 log2 normalized intensity.

On to “GCTATCTTATCTTTGACCTTACCAGCCCACGCCTAGGGAGATTAGAGTATCGGTCGA”, for which the binding signal was determined as 2.94 log2 normalized intensity.

For “ACAGTTCTGATACATTGGACAACTGTACTTGCCTAGGGAGATTAGAGTATCGGTCGA”, the binding signal was found to be 2.21 log2 normalized intensity.

Regarding “TTCCCTGAGTTTCCATTAACTGAACCTAGAGCCTAGGGAGATTAGAGTATCGGTCGA”, the binding signal is 1.69 log2 normalized intensity.

Consider “AGGTGAATGTACAAAGGTCAACGGCACAAGGCCTAGGGAGATTAGAGTATCGGTCGA”, for which the binding signal is 5.02 log2 normalized intensity.
